± gives the standard deviation of the averaged measurements.
What follows are molecules tested on HT-1080 (assay: relative cell viability with RSL3 co-treatment (fraction of control); higher = stronger protection from RSL3-induced ferroptosis (higher viability)). Settings: 10 µM.
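Further: viability read as CCK-8 absorbance at 450 nm in cells co-exposed to the GPX4 inhibitor RSL3, relative to a 0.01% DMSO vehicle control.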

SMILES	relative cell viability
Cc1c(NC(=O)c2ccc(C(C)(C)C)cc2)cccc1-c1cn(C)c(=O)c(Nc2ccc(C(=O)N3CCOCC3)cc2)n1	0.647 ± 0.1
CCN1/C(=C/C(C)=O)Sc2ccc(OC)cc21	0.76 ± 0.1
CC1(COc2ccc3c(c2)ncn3-c2ccc3cccc(N4CCC(N)CC4)c3n2)COC1	0.683 ± 0.27
O=C(NCCO)c1cccc(-c2cc(Nc3ccc(OC(F)(F)F)cc3)ncn2)c1	0.713 ± 0.13
CCOc1cc(N2CCC(O)CC2)ccc1Nc1ncc2c(n1)N(C)c1ccccc1C(=O)N2C	0.793 ± 0.015
C=CC(=O)Nc1cccc(Nc2nc(Nc3ccc(NC4CN(CCF)C4)cc3OC)ncc2C(F)(F)F)c1	0.443 ± 0.068
CNc1nc(Nc2cnn([C@H]3CCN(C4COC4)C[C@@H]3F)c2Cl)ncc1C(F)(F)F	0.617 ± 0.032
CC(C)(C)Cn1c(N)nc2ccc(-c3[nH]c(C(C)(C)C)nc3-c3ccc(F)cc3)nc21	0.71 ± 0.017
NC1(c2ccc(-c3nc4ccn5c(=O)[nH]nc5c4cc3-c3ccccc3)cc2)CCC1	0.467 ± 0.1
Nc1ncnc2c1c(-c1cnc3[nH]ccc3c1)nn2C1CCCC1	0.397 ± 0.092
O=C1NC(=O)[C@@H](c2cn3c4c(cccc24)CCC3)[C@@H]1c1c[nH]c2ccccc12 [Tivantinib (ARQ 197)]	0.64 ± 0.085
C=CC(=O)Nc1cccc(Oc2nc(Nc3ccc(N4CCN(C)CC4)cc3OC)ncc2Cl)c1	0.927 ± 0.04
Cc1nc(NC(=O)N2CCC[C@H]2C(N)=O)sc1-c1ccnc(C(C)(C)C(F)(F)F)c1 [Alpelisib (BYL719)]	0.827 ± 0.015
COc1cc2ncc(-c3ccccc3)nc2cc1OC [Tyrphostin AG 1296]	0.567 ± 0.11
C[C@@H](N)[C@H]1CC[C@H](C(=O)Nc2ccncc2)CC1	0.843 ± 0.032
CCN(CC)CCCCNc1ncc2cc(-c3cc(OC)cc(OC)c3)c(NC(=O)NC(C)(C)C)nc2n1	0.633 ± 0.14
Cc1[nH]c(/C=C2\C(=O)Nc3ccccc32)c(C)c1CCC(=O)O [Orantinib (TSU-68, SU6668)]	0.903 ± 0.057
N#CC[C@H](C1CCCC1)n1cc(-c2ncnc3[nH]ccc23)cn1	0.897 ± 0.083
O=C(Nc1cc(C(F)(F)F)cc(C(F)(F)F)c1)c1cc(Cl)ccc1O	0.537 ± 0.06

SMILES	relative cell viability
COc1cc2ncnc(Nc3ccc(F)c(Cl)c3)c2cc1OCCCN1CCOCC1 [Gefitinib (ZD1839)]	0.66 ± 0.072
CC(C)CC(NC(=O)C(Cc1ccccc1)NC(=O)C(CCC(N)=O)NC(=O)C(Cc1ccc(O)cc1)NC(=O)C(C)NC(=O)CNC(=O)C(CCCCN)NC(=O)C(Cc1c[nH]c2ccccc12)NC(=O)C(NC(=O)C(Cc1c[nH]c2ccccc12)NC(=O)C(CCCCN)NC(=O)CNC(=O)C(CC(N)=O)NC(=O)C(CCC(=O)O)NC(=O)C(Cc1c[nH]c2ccccc12)NC(=O)C(NC(=O)C(Cc1c[nH]c2ccccc12)NC(=O)C(CO)NC(=O)CNC(=O)C1CCCN1C(=O)C(Cc1c[nH]c2ccccc12)NC(=O)C(CCC(N)=O)NC(=O)C(Cc1ccccc1)NC(=O)CNC(=O)C(N)Cc1c[nH]cn1)C(C)O)C(C)O)C(=O)NC(CCCCN)C(=O)NCC(=O)NCC(=O)NCC(=O)NCC(=O)NC(CO)C(=O)NC(CCCNC(=N)N)C(=O)NC(CCCNC(=N)N)C(=O)NC(CCCNC(=N)N)C(=O)NC(CCCNC(=N)N)C(=O)NC(CCCNC(=N)N)C(=O)NC(CCCNC(=N)N)C(=O)NC(CCCNC(=N)N)C(=O)NC(CCCNC(=N)N)C(=O)NC(CCCNC(=N)N)C(=O)O (stereo not drawn)	0.7133 ± 0.0058
O=C(NOC[C@H](O)CO)c1ccc(F)c(F)c1Nc1ccc(I)cc1F	0.897 ± 0.032
O=C(NCc1ccccc1)c1csc(Nc2ccncn2)n1 [Thiazovivin]	0.557 ± 0.24
COc1cc(Nc2ncc(F)c(Nc3ccc4c(n3)N(COP(=O)(O)O)C(=O)C(C)(C)O4)n2)cc(OC)c1OC [Fostamatinib (R788)]	0.6 ± 0.017
CN1CCN(c2ccc(-c3ccncc3-c3cc(F)c(O)c(F)c3)cc2)CC1	0.48 ± 0.25
N#Cc1c(NC(=O)c2cccc3ccccc23)sc2c1CCCC2 [JNK Inhibitor IX]	0.573 ± 0.049
CN(C)Cc1cccc(N/C(=C2\C(=O)Nc3cc(C(N)=O)ccc32)c2ccccc2)c1	0.627 ± 0.045
CC1(C)CNc2cc(NC(=O)c3cccnc3NCc3ccncc3)ccc21 [Motesanib Diphosphate (AMG-706)]	0.533 ± 0.21
Cc1ccc(NC(=O)c2cccc(C(C)(C)C#N)c2)cc1Nc1ccc2ncn(C)c(=O)c2c1	0.507 ± 0.047
CCCS(=O)(=O)Nc1ccc(F)c(C(=O)c2c[nH]c3ncc(-c4ccc(Cl)cc4)cc23)c1F [Vemurafenib (PLX4032, RG7204)]	0.323 ± 0.091
O=C(Nc1ccc(OC(F)(F)F)cc1)c1sccc1NCc1ccnc2ccccc12	0.57 ± 0.095
COc1cc(N2CCC(N(C)C)CC2)ccc1Nc1ncc(Cl)c(Nc2ccccc2P(C)(C)=O)n1	0.36 ± 0.082
CCc1cc(Nc2nccc(-c3c(-c4ccc(OC)c(C(=O)Nc5c(F)cccc5F)c4)nc4ccccn34)n2)c(OC)cc1N1CCC(N2CCN(S(C)(=O)=O)CC2)CC1	0.55 ± 0.01
CNc1nc(Nc2cn(C(C)(C)C#N)nc2C)ncc1C(F)(F)F	0.757 ± 0.1
CS(=O)(=O)CCNCc1ccc(-c2ccc3ncnc(Nc4ccc(OCc5cccc(F)c5)c(Cl)c4)c3c2)o1 [Lapatinib]	1.21 ± 0.064
CC[C@@H]1C(=O)N(C)c2cnc(Nc3ccc(C(=O)NC4CCN(C)CC4)cc3OC)nc2N1C1CCCC1	0.553 ± 0.031
O=C(Nc1nc2cccc(-c3ccc(CN4CCS(=O)(=O)CC4)cc3)n2n1)C1CC1 [Filgotinib (GLPG0634)]	0.687 ± 0.035
CO[C@H]1C[C@@H]2CC[C@@H](C)[C@@](O)(O2)C(=O)C(=O)N2CCCC[C@H]2C(=O)O[C@H]([C@H](C)C[C@@H]2CC[C@H](n3cnnn3)[C@H](OC)C2)CC(=O)[C@H](C)/C=C(\C)[C@@H](O)[C@@H](OC)C(=O)[C@H](C)C[C@H](C)/C=C/C=C/C=C/1C [Zotarolimus(ABT-578)]	0.607 ± 0.16

Source: the supplement of paper PMC9588786
